According to publication PMC8384837, “Expanding the binding specificity for RNA recognition by a PUF domain”:

Experiments:
Experiment in all cases: yeast three-hybrid, YBZ-1, SC-Leu-His + 0.5 mM 3-AT, 4 days
Conditions in all cases: tags: N-Gal4 AD-HA kept; label: inside an RPR1-promoter hybrid RNA with tandem MS2 sites; ssRNA
PUM1 PUF domain R3-FFA = PUM1 PUF domain R3-FFA (Homo sapiens, UniProt Q14671 828-1176, C935F;R936F;Q939A)
Procedure, shortened: (§1)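 Repeat regions from input (SC-Leu) and selection (SC-Leu-His + 0.5 mM 3-AT) plates were PCR-amplified and Illumina-sequenced after four days of growth. The cells were strain YBZ-1 with a LexA–MS2 coat fusion and a HIS3 reporter, co-expressing Pumilio-1 PUF domain libraries and matching RNA elements from a centromeric plasmid. The interaction score is the log change in variant frequency from input to selection, taken in log2 with a pseudocount of 1 for absent variants.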

PUM1 PUF domain R3-LRM = PUM1 PUF domain R3-LRM (Homo sapiens, UniProt Q14671 828-1176, C935L;Q939M)
Procedure, shortened: as §1

PUM1 PUF domain R4-NFQ = PUM1 PUF domain R4-NFQ (Homo sapiens, UniProt Q14671 828-1176, H972F)
Procedure, shortened: as §1

PUM1 PUF domain R8-RFN = PUM1 PUF domain R8-RFN (Homo sapiens, UniProt Q14671 828-1176, N1122R;Y1123F;Q1126N)
Procedure, shortened: as §1

PUM1 PUF domain R5-KGG = PUM1 PUF domain R5-KGG (Homo sapiens, UniProt Q14671 828-1176, C1007K;R1008G;Q1011G)
Procedure, shortened: as §1

PUM1 PUF domain R1-RAQ = PUM1 PUF domain R1-RAQ (Homo sapiens, UniProt Q14671 828-1176, S863R;R864A)
Procedure, shortened: as §1

PUM1 PUF domain R1-KVE = PUM1 PUF domain R1-KVE (Homo sapiens, UniProt Q14671 828-1176, S863K;R864V;Q867E)
Procedure, shortened: as §1

PUM1 PUF domain R8-TWN = PUM1 PUF domain R8-TWN (Homo sapiens, UniProt Q14671 828-1176, N1122T;Y1123W;Q1126N)
Procedure, shortened: as §1

PUM1 PUF domain R1-VWK = PUM1 PUF domain R1-VWK (Homo sapiens, UniProt Q14671 828-1176, S863V;R864W;Q867K)
Procedure, shortened: as §1

PUM1 PUF domain R1-NIS = PUM1 PUF domain R1-NIS (Homo sapiens, UniProt Q14671 828-1176, S863N;R864I;Q867S)
Procedure, shortened: as §1

PUM1 PUF domain R1-RAQ, sequence (Q14671 828-1176 S863R/R864A): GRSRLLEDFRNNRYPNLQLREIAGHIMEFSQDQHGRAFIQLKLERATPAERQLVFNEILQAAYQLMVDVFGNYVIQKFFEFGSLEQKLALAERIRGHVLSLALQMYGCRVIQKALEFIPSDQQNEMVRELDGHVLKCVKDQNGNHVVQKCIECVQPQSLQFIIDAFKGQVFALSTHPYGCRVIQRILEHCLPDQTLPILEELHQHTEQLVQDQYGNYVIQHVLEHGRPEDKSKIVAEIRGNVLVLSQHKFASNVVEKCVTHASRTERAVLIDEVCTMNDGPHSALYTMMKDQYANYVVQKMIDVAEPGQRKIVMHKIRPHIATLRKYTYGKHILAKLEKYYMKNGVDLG
PUM1 PUF domain R5-KGG, sequence (Q14671 828-1176 C1007K/R1008G/Q1011G): as the sequence (Q14671 828-1176 S863R/R864A) above, with R36S, A37R, C180K, R181G, Q184G counted along it
PUM1 PUF domain R1-KVE, sequence (Q14671 828-1176 S863K/R864V/Q867E): as the sequence (Q14671 828-1176 S863R/R864A) above, with R36K, A37V, Q40E counted along it
PUM1 PUF domain R3-FFA, sequence (Q14671 828-1176 C935F/R936F/Q939A): as the sequence (Q14671 828-1176 S863R/R864A) above, with R36S, A37R, C108F, R109F, Q112A counted along it
PUM1 PUF domain R8-RFN, sequence (Q14671 828-1176 N1122R/Y1123F/Q1126N): as the sequence (Q14671 828-1176 S863R/R864A) above, with R36S, A37R, N295R, Y296F, Q299N counted along it
PUM1 PUF domain R3-LRM, sequence (Q14671 828-1176 C935L/Q939M): as the sequence (Q14671 828-1176 S863R/R864A) above, with R36S, A37R, C108L, Q112M counted along it
PUM1 PUF domain R1-NIS, sequence (Q14671 828-1176 S863N/R864I/Q867S): as the sequence (Q14671 828-1176 S863R/R864A) above, with R36N, A37I, Q40S counted along it
PUM1 PUF domain R4-NFQ, sequence (Q14671 828-1176 H972F): as the sequence (Q14671 828-1176 S863R/R864A) above, with R36S, A37R, H145F counted along it
PUM1 PUF domain R1-VWK, sequence (Q14671 828-1176 S863V/R864W/Q867K): as the sequence (Q14671 828-1176 S863R/R864A) above, with R36V, A37W, Q40K counted along it
PUM1 PUF domain R8-TWN, sequence (Q14671 828-1176 N1122T/Y1123W/Q1126N): as the sequence (Q14671 828-1176 S863R/R864A) above, with R36S, A37R, N295T, Y296W, Q299N counted along it

Sequence: GGCUAGAACUAGUGGAUCCCCCGGCGCCCGGCGGCUCGAGCCCGGGUAAGUGUAAGUAGUCUGCAUGCCGCCGGGCGCCAUGCCUGCAGGUCGACUCUAGAAAACAUG
- binding signal (PUM1 PUF domain R3-FFA): 8.18 log2 enrichment (interaction score)
- binding signal (PUM1 PUF domain R3-LRM): 3.32 log2 enrichment (interaction score)

Sequence: GGCUAGAACUAGUGGAUCCCCCGGCGCCCGGCGGCUCGAGCCCGGGUAAGUGUAUAUAGUCUGCAUGCCGCCGGGCGCCAUGCCUGCAGGUCGACUCUAGAAAACAUG
- binding signal (PUM1 PUF domain R4-NFQ): 2.34 log2 enrichment (interaction score)

Sequence: GGCUAGAACUAGUGGAUCCCCCGGCGCCCGGCGGCUCGAGCCCGGGUAAGUGUAAAUAGUCUGCAUGCCGCCGGGCGCCAUGCCUGCAGGUCGACUCUAGAAAACAUG
- binding signal (PUM1 PUF domain R8-RFN): 2.38 log2 enrichment (interaction score)

Sequence: GGCUAGAACUAGUGGAUCCCCCGGCGCCCGGCGGCUCGAGCCCGGGUAAGUGUCAAUAGUCUGCAUGCCGCCGGGCGCCAUGCCUGCAGGUCGACUCUAGAAAACAUG
- binding signal (PUM1 PUF domain R5-KGG): 2.89 log2 enrichment (interaction score)

Sequence: GGCUAGAACUAGUGGAUCCCCCGGCGCCCGGCGGCUCGAGCCCGGGUAAGUGUAAAUCGUCUGCAUGCCGCCGGGCGCCAUGCCUGCAGGUCGACUCUAGAAAACAUG
- binding signal (PUM1 PUF domain R1-RAQ): 2.93 log2 enrichment (interaction score)
- binding signal (PUM1 PUF domain R1-KVE): 3.75 log2 enrichment (interaction score)

Sequence: GGCUAGAACUAGUGGAUCCCCCGGCGCCCGGCGGCUCGAGCCCGGGUAAGCGUAAAUAGUCUGCAUGCCGCCGGGCGCCAUGCCUGCAGGUCGACUCUAGAAAACAUG
- binding signal (PUM1 PUF domain R8-TWN): 2.51 log2 enrichment (interaction score)
- binding signal (PUM1 PUF domain R8-RFN): 2.57 log2 enrichment (interaction score)

Sequence: GGCUAGAACUAGUGGAUCCCCCGGCGCCCGGCGGCUCGAGCCCGGGUAAGUGUAAUUAGUCUGCAUGCCGCCGGGCGCCAUGCCUGCAGGUCGACUCUAGAAAACAUG
- binding signal (PUM1 PUF domain R3-FFA): 4.46 log2 enrichment (interaction score)

Sequence: GGCUAGAACUAGUGGAUCCCCCGGCGCCCGGCGGCUCGAGCCCGGGUAAGUGUAAAUUGUCUGCAUGCCGCCGGGCGCCAUGCCUGCAGGUCGACUCUAGAAAACAUG
- binding signal (PUM1 PUF domain R1-RAQ): 2.71 log2 enrichment (interaction score)
- binding signal (PUM1 PUF domain R1-KVE): 3.9 log2 enrichment (interaction score)
- binding signal (PUM1 PUF domain R1-VWK): 3.24 log2 enrichment (interaction score)
- binding signal (PUM1 PUF domain R1-NIS): 6.67 log2 enrichment (interaction score)

Sequence: GGCUAGAACUAGUGGAUCCCCCGGCGCCCGGCGGCUCGAGCCCGGGUAAGUGUUAAUAGUCUGCAUGCCGCCGGGCGCCAUGCCUGCAGGUCGACUCUAGAAAACAUG
- binding signal (PUM1 PUF domain R5-KGG): 2.27 log2 enrichment (interaction score)

Sequence: GGCUAGAACUAGUGGAUCCCCCGGCGCCCGGCGGCUCGAGCCCGGGUAAGUGUAAAUGGUCUGCAUGCCGCCGGGCGCCAUGCCUGCAGGUCGACUCUAGAAAACAUG
- binding signal (PUM1 PUF domain R1-RAQ): 1.23 log2 enrichment (interaction score)
